In ChEMBL document CHEMBL3988442, “University of Dundee, Small-Polar-MMV Screening Library” (2021):
Screen size: about 48,000 compounds; about 13,000 (27%) showed an effect of 50% or more. The list shows a part of the results.

What follows are compounds tested on Wolbachia pipientis (assay: Anti-Wolbachia Cell-Based Screen). Details: 5 µM.
Format: functional
Parameters: scale not given: in the data most compounds retested in dose-response had high values

Row | SMILES | Percent Effect [%]
1 | CC(=O)N(Cc1noc(C2CC2)n1)C1CCN(Cc2nccn2C)C1 (stereo unspecified) | 3.362
2 | O=C(C1CCN(c2ncnc3cccc(F)c23)CC1)N1CCCC1 | -3.07
3 | O=C(O)C(F)(F)F.O=C(c1cccc(O)c1)N1CCC2(CCN2c2ncccn2)C1 (stereo unspecified) | 103.8
4 | CNS(=O)(=O)CCNc1cc(C)nc2cc(C)nn12 | -6.261
5 | CC(C)c1nnc(NCc2cc3n(n2)CCNC3)s1 | 7.297
6 | Cc1ccc(CN(C)C(=O)Cn2nc(-c3ccc(F)cc3)oc2=O)cc1 | -26.69
7 | O=C(CCS(=O)(=O)C1CCCC1)NCCc1cccnc1 | 3.812
8 | CCN(CC1CCOC1)S(=O)(=O)Cc1ccccc1Cl (stereo unspecified) | -1.168
9 | CCN1CCC(CNCc2cc(OC)ccc2OC)C1 (stereo unspecified) | 4.75
10 | Cc1nn(CCn2ccnc2-c2cc3n(n2)CCCNC3)c(C)c1Cl | 1.548
11 | CN1C[C@@H](NC(=O)C(C)(C)C)C[C@H]1C(=O)NCc1ncc[nH]1 | -5.014
12 | CC(C)c1noc(C2CCCN2C(=O)Cc2cn3ccsc3n2)n1 (stereo unspecified) | 5.125
13 | O=C(NCc1ccc(C(=O)O)o1)c1ccc(F)cc1 | 8.231
14 | Cc1cnn(CC2CCCN2C(=O)c2ccc(F)cc2Cl)c1 (stereo unspecified) | 118
15 | CC(C)N1CCC(c2cc(C(F)(F)F)n3ccnc3n2)CC1 | 75.91
16 | Cc1cnccc1N1CCN(c2nccc(CCC(F)(F)F)n2)CC1 | 13.49
17 | O=C(Cc1ccc2c(c1)CCCC2)N[C@@H]1CC[C@@H](n2ccnc2)[C@@H]1O | 128.7
18 | Cc1ncsc1-c1ccn(CC(=O)Nc2cnn(C)n2)n1 | -5.489
19 | Cc1cnn(CCNCc2cc(-c3ccccc3)no2)c1 | 2.44
20 | CN(Cc1nncn1C)c1nccc(N2CCC(O)CC2)n1 | 2.442
21 | CN1CCCCC12CCN(C(=O)c1cccn1C)CC2.O=C(O)C(F)(F)F | -9.83
22 | CN(Cc1noc2c1CCCC2)C(=O)Cn1cnc2ccccc2c1=O | 0.7727
23 | Cc1cn2c(CN(C)C(=O)c3cnc(N)c(Cl)c3)c(C)nc2s1 | 7.837
24 | Cc1ncccc1CNC(CCO)C1CCCCC1 (stereo unspecified) | 3.816

Row | SMILES | Percent Effect [%]
25 | CN(C)C(=O)c1cccc(Nc2cnn(C)c2)c1 | -3.903
26 | CC(C)c1nnc(NC(=O)NCc2ccnc(N(C)C)c2)s1 | -3.838
27 | CC(C)c1ccc(OCCC(=O)N2CCC(CC(N)=O)CC2)cc1 | -11.97
28 | CCC[C@@H]1CN(Cc2ccc3c(c2)OCCO3)C[C@H]1C(=O)O | -6.164
29 | Cc1noc(-c2ccc(N3CCCC(C(=O)O)C3)nc2)n1 (stereo unspecified) | -4.979
30 | CCOC(=O)c1sc2ccsc2c1CNC(=O)CC | 11.82
31 | COc1cccc(CN(Cc2ccco2)Cc2cnc(C)n2C)c1.O=C(O)CC(O)(CC(=O)O)C(=O)O | 133.7
32 | CCOc1ccc(CC(=O)N2CCCC(n3nc(C)nc3C)C2)cc1 (stereo unspecified) | 81.54
33 | CCc1cc(O)nc(C2CCCN(Cc3ccncc3)C2)n1 (stereo unspecified) | 119.5
34 | COc1ccc(CNC[C@H]2Cn3ccnc3CO2)cn1 | -7.877
35 | Cc1nc(C)n(C2CCCN(C(=O)CCCc3ccccn3)C2)n1 (stereo unspecified) | 81.77
36 | OCC1(CCOc2ccccc2)CCN(c2ccc(Cl)cn2)CC1 | -3.583
37 | Cc1cccc2cc(CN3CCC(N4CCCC4)CC3)c(=O)[nH]c12 | -6.915
38 | Cc1cnn(CC2CN(CCS(=O)(=O)c3ccccc3)CCO2)c1 (stereo unspecified) | 5.078
39 | CCOc1ccc(C(=O)N(C)C)cc1NC(=O)c1ccsc1 | 9.824
40 | CN(CC(=O)NCC(C)(C)c1ccc2c(c1)OCO2)c1cnccn1 | -4.592
41 | Cc1csc2c(C3CCN(CCCOc4ccccc4)CC3)nc(C)n12 | 96.85
42 | Cc1cc(N2CCOCC2)ccc1NC(C)c1nc(C(C)C)no1 (stereo unspecified) | 89
43 | CC(C(=O)NCc1ccc(-n2cncn2)nc1)n1ccnc1 (stereo unspecified) | -4.71
44 | CCNC(=O)N(Cc1cccc(OC)c1)C1CCC(O)CC1 (stereo unspecified) | -8.682
45 | Cc1nc(CNCc2ccc(OC34CCCN(CC3)C4)cc2)n[nH]1 (stereo unspecified) | 103.3
46 | Cn1c(C(F)(F)F)nn(CCNC(=O)c2ccccn2)c1=O | -5.949
47 | CN(C)CCN1CCOC2(CCN(c3nccs3)CC2)c2ccccc21 | -12.88
48 | Cn1cc(C(=O)N2CC[C@@]3(O)CCN(C(=O)C4CCC4)C[C@H]3C2)cn1 | -11.15

Row | SMILES | Percent Effect [%]
49 | CCOCn1cc(NC(=O)C2CCN(S(C)(=O)=O)CC2)cn1 | 105.1
50 | Cc1nc2cc(C3CCN(Cc4ccccc4F)C3)nn2c(O)c1C (stereo unspecified) | 92.44
51 | CC1CN(Cc2cnn(C)c2)CCN1c1ccc2nncn2n1 (stereo unspecified) | 114.2
52 | c1ncn(CC2CCCCN2Cc2noc(C3CC3)n2)n1 (stereo unspecified) | -14.69
53 | CS(=O)(=O)c1nccn1CCOc1ccc(F)cc1Cl | 1.333
54 | COc1cc(C)sc1C(=O)NCCC(=O)N(C)c1ccccc1 | -9.675
55 | O=C(NC[C@H]1CCCC[C@H]1O)c1cccc2[nH]c(-c3cccs3)nc12 | 118.3
56 | COCCc1noc(CN(C)C2CCCN(c3ccc(C)nn3)C2)n1 (stereo unspecified) | -2.157
57 | Cc1occc1C(=O)Nc1ccnc(OC2CCOC2)c1 (stereo unspecified) | 30.35
58 | O=C(Cc1ccccc1)N1CCC2(CC1)CN(c1ncccn1)CCO2 | -17.85
59 | Cc1nnc(CN(Cc2ccccc2Cl)C2CCCC2)o1 | -12.06
60 | COc1cc(CCC(=O)N2CCC(c3cncc(C)n3)CC2)on1 | 141.8
61 | Cc1nc(C2CCCN2Cc2cc(Cl)c3c(c2)OCCO3)no1 (stereo unspecified) | -1.319
62 | Cc1cc(C(=O)N2CCCC2c2nnc3n2CCCCC3)no1 (stereo unspecified) | -10.19
63 | Cc1cccc(-c2noc(CN3CCCC3Cn3cccn3)n2)c1 (stereo unspecified) | 3.964
64 | Cc1cnn(CC2CN(CCCS(=O)(=O)N(C)C)CCO2)c1 (stereo unspecified) | 6.483
65 | CCC(CO)N(Cc1ccco1)Cc1c(C)nn(C)c1Cl (stereo unspecified) | 113.8
66 | O=C(Nc1ccc(-n2cccn2)c(F)c1)C1CCN(C(=O)C2CC2)CC1 | -6.661
67 | CC(NC1(CNS(C)(=O)=O)CCCC1)c1ccccc1 (stereo unspecified) | -3.236
68 | CCC[C@H]1CN(C2CCOCC2)C[C@@H]1NC(=O)CCc1cnccn1 | -6.675
69 | OCCC1CN(c2nc(-c3cccnc3)nc3c2CCNCC3)CCO1 (stereo unspecified) | -11.64
70 | CC(=O)N1CC[C@H]2OCC[C@@]2(C(=O)NCc2ccco2)C1 | 16.6
71 | CCOC1COC2(CCN(C(=O)c3cccc(C)n3)CC2)C1.O=C(O)C(F)(F)F (stereo unspecified) | 94.67
